Results as given in the supplement of paper PMC6555819.

What was measured:
Assay in all cases: PBM binding z-score (relative to random genomic background probes); higher = stronger binding; sequences stand for … in GC…GCGATTGACAGCGTAGAATGAAGG
[1] = system: FXR:RXRa (NR concentration 270 nM, RXRa partner concentration 90 nM)
Outline: (§1)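 Custom Agilent 4×180K protein-binding microarrays carried double-stranded probes. Their 34-nt variable regions held direct-repeat seeds, single-nucleotide variants, half-site ablations and random human genomic background sequences. Arrays were incubated 1 h with ligand-free nuclear receptor dimers in PBS pH 7.4, 2% milk, 0.02% Triton X-100, 1 mM DTT, 0.2 mg/mL BSA and 0.4 mg/ml salmon testes DNA. Antibodies against each partner (one per run) detected binding, and scanned fluorescence was regression-normalized. Binding z-scores use random background probes as reference.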

[2] = system: LXRa:RXRa (NR concentration 270 nM, RXRa partner concentration 90 nM)
Outline: as §1

[3] = system: LXRa homodimer (NR concentration 270 nM)
Outline: as §1

[4] = system: LXRb:RXRa (NR concentration 270 nM, RXRa partner concentration 90 nM)
Outline: as §1

[5] = system: LXRb homodimer (NR concentration 270 nM)
Outline: as §1

[6] = system: PPARa:RXRa (NR concentration 270 nM, RXRa partner concentration 90 nM)
Outline: as §1

[7] = system: PPARg:RXRa (NR concentration 180 nM, RXRa partner concentration 90 nM)
Outline: as §1

[8] = system: PPARg:RXRa 270nM:90nM, anti-RXR (NR concentration 270 nM, RXRa partner concentration 90 nM)
Outline: as §1

[9] = system: PPARg:RXRa 30nM:10nM, anti-RXR (NR concentration 30 nM, RXRa partner concentration 10 nM)
Outline: as §1

[10] = system: PPARg:RXRa 90nM:30nM, anti-RXR (NR concentration 90 nM, RXRa partner concentration 30 nM)
Outline: as §1

[11] = system: PPARg:RXRa DBDmut IVT, anti-RXR (DBD mutation: RXRa K156A/R161A, NR concentration 270 nM, RXRa partner concentration 90 nM)
Outline: as §1

[12] = system: PPARg:RXRa IVT, anti-PPARg (NR concentration 270 nM, RXRa partner concentration 90 nM)
Outline: as §1

[13] = system: PPARg DBDmut:RXRa IVT, anti-PPARg (DBD mutation: PPARg1 K132A/R137A, NR concentration 270 nM, RXRa partner concentration 90 nM)
Outline: as §1

[14] = system: PPARg DBDmut IVT, anti-PPARg (DBD mutation: PPARg1 K132A/R137A, NR concentration 270 nM)
Outline: as §1

[15] = system: PPARg homodimer (NR concentration 180 nM)
Outline: as §1

[16] = system: PXR:RXRa (NR concentration 270 nM, RXRa partner concentration 90 nM)
Outline: as §1

[17] = system: PXR homodimer (NR concentration 270 nM)
Outline: as §1

[18] = system: RARa:RXR (NR concentration 270 nM, RXRa partner concentration 90 nM)
Outline: as §1

[19] = system: RARa homodimer (NR concentration 270 nM)
Outline: as §1

[20] = system: RARb:RXRa (NR concentration 270 nM, RXRa partner concentration 90 nM)
Outline: as §1

## CCTAGGAGGCCAGGGTCACTCAAGCATTTCGCTT
[1]
  PBM binding z-score: 1.76
[2]
  PBM binding z-score: 1.21
[3]
  PBM binding z-score: -0.383
[4]
  PBM binding z-score: 1.7
[5]
  PBM binding z-score: -1.15
[6]
  PBM binding z-score: 3
[7]
  PBM binding z-score: 0.95
[8]
  PBM binding z-score: 1.71
[9]
  PBM binding z-score: -0.259
[10]
  PBM binding z-score: 0.653
[11]
  PBM binding z-score: 0.19
[12]
  PBM binding z-score: 1.11
[13]
  PBM binding z-score: -0.773
[14]
  PBM binding z-score: -1.85
[15]
  PBM binding z-score: 1.09
[16]
  PBM binding z-score: 2.28
[17]
  PBM binding z-score: -0.346
[18]
  PBM binding z-score: 2.55
[19]
  PBM binding z-score: -0.732
[20]
  PBM binding z-score: 2.67

## TTACCAAGGTGAAGATCGTTGATCCCTCTGTAGA
[1]
  PBM binding z-score: 0.339
[2]
  PBM binding z-score: 0.08
[3]
  PBM binding z-score: -0.422
[4]
  PBM binding z-score: 0.141
[5]
  PBM binding z-score: -0.815
[6]
  PBM binding z-score: 1.14
[7]
  PBM binding z-score: 0.457
[8]
  PBM binding z-score: 0.958
[9]
  PBM binding z-score: 0.156
[10]
  PBM binding z-score: 0.575
[11]
  PBM binding z-score: 1.37
[12]
  PBM binding z-score: 1.92
[13]
  PBM binding z-score: 0.401
[14]
  PBM binding z-score: 0.0725
[15]
  PBM binding z-score: 0.177
[16]
  PBM binding z-score: 0.123
[17]
  PBM binding z-score: -0.895
[18]
  PBM binding z-score: 0.533
[19]
  PBM binding z-score: -0.66
[20]
  PBM binding z-score: 1.26

## TGTCAAAGTTCAAAGGTAACGTATGTATCCACAC
[1]
  PBM binding z-score: 7.33
[2]
  PBM binding z-score: 6.48
[3]
  PBM binding z-score: 4.88
[4]
  PBM binding z-score: 4.63
[5]
  PBM binding z-score: 1.63
[6]
  PBM binding z-score: 5.67
[7]
  PBM binding z-score: 8.6
[8]
  PBM binding z-score: 7.61
[9]
  PBM binding z-score: 5.63
[10]
  PBM binding z-score: 7.23
[11]
  PBM binding z-score: 0.0702
[12]
  PBM binding z-score: 4.53
[13]
  PBM binding z-score: 1.85
[14]
  PBM binding z-score: 1.93
[15]
  PBM binding z-score: 2.61
[16]
  PBM binding z-score: 5.65
[17]
  PBM binding z-score: 3.95
[18]
  PBM binding z-score: 6.64
[19]
  PBM binding z-score: 1.84
[20]
  PBM binding z-score: 5.04

## CAAACTAGGTCACAGAGCTCAAAGTCCGTGCGTA
[1]
  PBM binding z-score: 4.29
[2]
  PBM binding z-score: 3.18
[3]
  PBM binding z-score: 0.278
[4]
  PBM binding z-score: 2.01
[5]
  PBM binding z-score: 0.231
[6]
  PBM binding z-score: 5.45
[7]
  PBM binding z-score: 8.88
[8]
  PBM binding z-score: 7.47
[9]
  PBM binding z-score: 5.2
[10]
  PBM binding z-score: 7.26
[11]
  PBM binding z-score: 8.61
[12]
  PBM binding z-score: 8.86
[13]
  PBM binding z-score: 3.69
[14]
  PBM binding z-score: 1.2
[15]
  PBM binding z-score: 1.74
[16]
  PBM binding z-score: 1.81
[17]
  PBM binding z-score: -0.0569
[18]
  PBM binding z-score: 2.68
[19]
  PBM binding z-score: 0.446
[20]
  PBM binding z-score: 4.13

## CCGAGTAGGTTATGGGGCATTTAGGCAACGGTGA
[1]
  PBM binding z-score: 0.297
[2]
  PBM binding z-score: 0.407
[3]
  PBM binding z-score: 0.011
[4]
  PBM binding z-score: 0.603
[5]
  PBM binding z-score: -0.473
[6]
  PBM binding z-score: 2.22
[7]
  PBM binding z-score: 3.51
[8]
  PBM binding z-score: 4.47
[9]
  PBM binding z-score: 2.4
[10]
  PBM binding z-score: 4.37
[11]
  PBM binding z-score: 3.07
[12]
  PBM binding z-score: 3.53
[13]
  PBM binding z-score: -0.425
[14]
  PBM binding z-score: -0.513
[15]
  PBM binding z-score: 2.12
[16]
  PBM binding z-score: -0.00225
[17]
  PBM binding z-score: -0.192
[18]
  PBM binding z-score: 0.292
[19]
  PBM binding z-score: 0.0296
[20]
  PBM binding z-score: 0.919

## TCTAGTTGGTCACGGAGGTCACACATGACGGGTA
[1]
  PBM binding z-score: 3.11
[2]
  PBM binding z-score: 3.52
[3]
  PBM binding z-score: 2.42
[4]
  PBM binding z-score: 3.42
[5]
  PBM binding z-score: 0.605
[6]
  PBM binding z-score: 4.06
[7]
  PBM binding z-score: 3.59
[8]
  PBM binding z-score: 4.13
[9]
  PBM binding z-score: 3.55
[10]
  PBM binding z-score: 3.84
[11]
  PBM binding z-score: 2.5
[12]
  PBM binding z-score: 4.34
[13]
  PBM binding z-score: 1.38
[14]
  PBM binding z-score: 0.722
[15]
  PBM binding z-score: 2.93
[16]
  PBM binding z-score: 4.71
[17]
  PBM binding z-score: 1.67
[18]
  PBM binding z-score: 4.56
[19]
  PBM binding z-score: 1.18
[20]
  PBM binding z-score: 4.01
